# Data reported in paper PMC5540273 (PLoS ONE, 2017).
# Values joined by “and” are separate entries in the source; they are usually repeats but may differ in a detail not shown here. Equal values may be shown once. Read-outs that look alike come from different tables or passages of the source.
# Columns and labels:
# Details in all cases: concentration: 1 μM, replicates: in singlicate, n = 1
# [1] = tested on: MAP4K3
# [2] = tested on: MAP4K4
# [3] = tested on: MAP4K5
# [4] = tested on: MAPKAPK2
# [5] = tested on: MAPKAPK5
# [6] = tested on: MARK1
# [7] = tested on: MARK2
# [8] = tested on: MARK3
# [9] = tested on: MARK4
# [10] = tested on: MAST1
# [11] = tested on: T1, MEK1
# T1 construct: gene MAP2K1
# [12] = tested on: T2, MEK2
# T2 construct: gene MAP2K2
# [13] = tested on: T3, MEK3
# T3 construct: gene MAP2K3
# [14] = tested on: T4, MEK4
# T4 construct: gene MAP2K4
# [15] = tested on: T5, MEK5
# T5 construct: gene MAP2K5
# [16] = tested on: T6, MEK6
# T6 construct: gene MAP2K6
# [17] = tested on: MELK
# [18] = tested on: MERTK
# [19] = tested on: MET
# [20] = tested on: T7, MINK
# T7 construct: gene MINK1
# 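Also: KINOMEscan kinase panel screen.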
structure (smiles),measurement,setting,value
COc1ccc(COc2cc(-n3cnc4ccccc43)sc2C(N)=O)cc1 [GSK1024304],%Inh,[1],0%
same,%Inh,[2],2%
same,%Inh,[3],24%
same,%Inh,[4],0%
same,%Inh,[5],0%
same,%Inh,[6],0%
same,%Inh,[7],1%
same,%Inh,[8],5%
same,%Inh,[9],11%
same,%Inh,[10],0%
same,%Inh,[11],0%
same,%Inh,[12],0%
same,%Inh,[13],0%
same,%Inh,[14],14%
same,%Inh,[15],32%
same,%Inh,[16],0%
same,%Inh,[17],0%
same,%Inh,[18],1%
same,%Inh,[19],0%
same,%Inh,[20],24%
Cl.Cl.Cl.Fc1ccc(-c2ncn(C3CCNCC3)c2-c2ccnc(Nc3ccccc3)n2)cc1 [SB-238039],%Inh,[1]; 1 µM,41% and 5%
same,%Inh,[2]; 1 µM,74% and 60%
same,%Inh,[3]; 1 µM,94.1% and 85%
same,%Inh,[4]; 1 µM,2% and 33%
same,%Inh,[5]; 1 µM,0% and 9%
same,%Inh,[6]; 1 µM,13% and 10%
same,%Inh,[7]; 1 µM,43% and 42%
same,%Inh,[8]; 1 µM,10% and 0%
same,%Inh,[9]; 1 µM,27% and 11%
same,%Inh,[10]; 1 µM,52% and 37%
same,%Inh,[11]; 1 µM,36% and 3%
same,%Inh,[12]; 1 µM,58% and 26%
same,%Inh,[13]; 1 µM,45% and 44%
same,%Inh,[14]; 1 µM,31% and 6%
same,%Inh,[15]; 1 µM,47% and 18%
same,%Inh,[16]; 1 µM,59% and 42%
same,%Inh,[17]; 1 µM,51% and 31%
same,%Inh,[18]; 1 µM,15% and 0%
same,%Inh,[19]; 1 µM,8% and 0%
same,%Inh,[20]; 1 µM,89% and 88%
Cc1c2ccc(N(C)c3ccnc(Nc4cccc(S(N)(=O)=O)c4)n3)cc2nn1Cc1ccccc1.Cl.Cl [GW787226],%Inh,[1],70%
same,%Inh,[2],33%
same,%Inh,[3],87%
same,%Inh,[4],0%
same,%Inh,[5],0%
same,%Inh,[6],18%
same,%Inh,[7],0%
same,%Inh,[8],49%
same,%Inh,[9],36%
same,%Inh,[10],0%
same,%Inh,[11],12%
same,%Inh,[12],34%
same,%Inh,[13],29%
same,%Inh,[14],75%
same,%Inh,[15],98.4%
same,%Inh,[16],23%
same,%Inh,[17],16%
same,%Inh,[18],70%
same,%Inh,[19],60%
same,%Inh,[20],54%
NCCNS(=O)(=O)c1ccc(-c2ccnc3[nH]ccc23)cc1 [GSK977617],%Inh,[1]; 1 µM,20% and 0%
same,%Inh,[2]; 1 µM,43% and 25%
same,%Inh,[3]; 1 µM,8% and 0%
same,%Inh,[4],0%
same,%Inh,[5],0%
same,%Inh,[6]; 1 µM,18% and 0%
same,%Inh,[7]; 1 µM,53% and 40%
same,%Inh,[8]; 1 µM,25% and 4%
same,%Inh,[9]; 1 µM,36% and 12%
same,%Inh,[10],0%
same,%Inh,[11]; 1 µM,24% and 17%
same,%Inh,[12]; 1 µM,52% and 48%
same,%Inh,[13]; 1 µM,46% and 21%
same,%Inh,[14]; 1 µM,42% and 23%
same,%Inh,[15]; 1 µM,88% and 70%
same,%Inh,[16]; 1 µM,18% and 11%
same,%Inh,[17]; 1 µM,99.2% and 95.2%
same,%Inh,[18]; 1 µM,73% and 57%
same,%Inh,[19]; 1 µM,20% and 0%
same,%Inh,[20]; 1 µM,48% and 34%
Cc1c(Cn2c(C)nn3c(=O)cc(N4CCOC(C)C4)nc23)cccc1C(F)(F)F (centres unmarked) [GSK2344444],%Inh,[1],0%
same,%Inh,[2],18%
same,%Inh,[3],16%
same,%Inh,[4],1%
same,%Inh,[5],0%
same,%Inh,[6],0%
same,%Inh,[7],0%
same,%Inh,[8],0%
same,%Inh,[9],0%
same,%Inh,[10],0%
same,%Inh,[11],0%
same,%Inh,[12],0%
same,%Inh,[13],0%
same,%Inh,[14],17%
same,%Inh,[15],49%
same,%Inh,[16],0%
same,%Inh,[17],0%
same,%Inh,[18],10%
same,%Inh,[19],0%
same,%Inh,[20],0%
COc1cc2ncn(-c3cc(OCc4sccc4Cl)c(C(N)=O)s3)c2cc1OC [GSK448459],%Inh,[1],50%
same,%Inh,[2],0%
same,%Inh,[3],99.1%
same,%Inh,[4],0%
same,%Inh,[5],0%
same,%Inh,[6],0%
same,%Inh,[7],0%
same,%Inh,[8],0%
same,%Inh,[9],0%
same,%Inh,[10],0%
same,%Inh,[11],0%
same,%Inh,[12],0%
same,%Inh,[13],0%
same,%Inh,[14],15%
same,%Inh,[15],99.8%
same,%Inh,[16],0%
same,%Inh,[17],0%
same,%Inh,[18],23%
same,%Inh,[19],8%
same,%Inh,[20],50%
NS(=O)(=O)c1cccc(-c2ccc3nccc(-c4cccc(S(N)(=O)=O)c4)c3c2)c1 [GW867253],%Inh,[1],0%
same,%Inh,[2],0%
same,%Inh,[3],0%
same,%Inh,[4],0%
same,%Inh,[5],0%
same,%Inh,[6],7%
same,%Inh,[7],0%
same,%Inh,[8],0%
same,%Inh,[9],25%
same,%Inh,[10],47%
same,%Inh,[11],23%
same,%Inh,[12],30%
same,%Inh,[13],38%
same,%Inh,[14],15%
same,%Inh,[15],41%
same,%Inh,[16],7%
same,%Inh,[17],0%
same,%Inh,[18],14%
same,%Inh,[19],0%
same,%Inh,[20],27%
NS(=O)(=O)CCc1cccc(Nc2nccc(-c3c(-c4cccc(NC(=O)c5c(F)cccc5F)c4)nn4ccccc34)n2)c1 [GSK336735],%Inh,[1],65%
same,%Inh,[2],76%
same,%Inh,[3],95.8%
same,%Inh,[4],23%
same,%Inh,[5],0%
same,%Inh,[6],13%
same,%Inh,[7],0%
same,%Inh,[8],6%
same,%Inh,[9],26%
same,%Inh,[10],0%
same,%Inh,[11],82%
same,%Inh,[12],76%
same,%Inh,[13],12%
same,%Inh,[14],36%
same,%Inh,[15],99.7%
same,%Inh,[16],47%
same,%Inh,[17],24%
same,%Inh,[18],87%
same,%Inh,[19],83%
same,%Inh,[20],62%
CN1c2ccc(NCc3ccc(F)cc3)cc2-c2c(cnn2C)S1(=O)=O,%Inh,[1],1%
same,%Inh,[2],0%
same,%Inh,[3],12%
same,%Inh,[4],0%
same,%Inh,[5],0%
same,%Inh,[6],0%
same,%Inh,[7],0%
same,%Inh,[8],0%
same,%Inh,[9],13%
same,%Inh,[10],11%
same,%Inh,[11],7%
same,%Inh,[12],27%
same,%Inh,[13],13%
same,%Inh,[14],0%
same,%Inh,[15],17%
same,%Inh,[16],0%
same,%Inh,[17],0%
same,%Inh,[18],0%
same,%Inh,[19],3%
same,%Inh,[20],26%
Cl.Oc1cccc(Nc2ccnc3cc(-c4ccncc4)ccc23)c1 [GW494601],%Inh,[1],0%
same,%Inh,[2],47%
same,%Inh,[3],20%
same,%Inh,[4],0%
same,%Inh,[5],0%
same,%Inh,[6],6%
same,%Inh,[7],0%
same,%Inh,[8],0%
same,%Inh,[9],10%
same,%Inh,[10],51%
same,%Inh,[11],33%
same,%Inh,[12],100%
same,%Inh,[13],0%
same,%Inh,[14],18%
same,%Inh,[15],99.8%
same,%Inh,[16],0%
same,%Inh,[17],0%
same,%Inh,[18],46%
same,%Inh,[19],0%
same,%Inh,[20],79%
